Here are results for 48 compounds from PubChem BioAssay AID772 (SRMLSC, 2007).

Among all 3,300 compounds or so, about 20 (0.6%) were called active.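 The calls were made as follows: active = growth inhibition above 90%, meaning viable cell count cut by more than 90% versus vehicle controls; inactive = growth inhibition below 90%.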 The sample as a whole holds a higher share of actives than the screen did.

The test is described as follows: HT29 colon tumor cell growth inhibition, primary screen, imaging, high content imaging, 72 h, CellTiter-Glo (AID 772).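 As to condensed nuclei: condensed means nuclear area below control median minus 1.5 SD.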 The note with it: HCS imaging cell count, at 10 µM, stronger effect = higher value; for condensed nuclei: measured here: percent cells with condensed nuclei.
The mark [1] stands for this setting: measured here: ATP CellTiter-Glo viability.

Turning to `Cc1cc(=O)oc(C)c1C(=O)NCC1CCCO1` (centres undefined), the growth inhibition was 13.8% (inactive) and the condensed nuclei is 7.86%. In addition, the growth inhibition under setting [1] is 8.51%.
Take `O=C(CCN1CCCCC1)Nc1cccc(Cl)c1`: the growth inhibition was 35% (inactive) and the condensed nuclei worked out at 26.1%. Moreover, under setting [1], the growth inhibition is 28.1%.
The corresponding values for `Cc1ccc2cc(CN(C(=O)c3ccco3)c3ccccc3C)c(=O)[nH]c2c1` are -61.6% (inactive), 2.77% and -59.5%.
In the same order, the values of `CCCCC(=O)c1c(C)cc(C)[nH]c1=O` are -16.9% (inactive), 1.27% and -46.2%.
In the same order, the values of `N#CC(C(=O)NC1CCCCC1)c1nc2ccccc2nc1N1CCN(c2ccccc2F)CC1` (centres undefined) are -45.2% (inactive), 1.44% and -45.5%.
As to `COCCN(CCOC)C(=O)C12CCC(C)(C(=O)C1)C2(C)C` (centres undefined), the growth inhibition is 31.4% (inactive) and the condensed nuclei amounted to 10.7%. Also, the growth inhibition under setting [1] was -4.4%.
The corresponding values for `CC(=O)C1=C(NC(=O)c2ccccc2F)C[C@@H]2[C@H]1C2(C)C` are -1.88% (inactive), 2.19% and -28.5%.
In the same order, the values of `CCOC(=O)CC(=O)CSc1nc2c(cc1C#N)CCCCCC2` are -4.76% (inactive), 6.69% and -61.7%.
Take `Cc1cccn2c(=O)c3cc(C#N)c(=N)n(Cc4ccncc4)c3nc12`: the growth inhibition is 10.6% (inactive) and the condensed nuclei was 5.14%. In addition, under setting [1], the growth inhibition is -4.36%.
In the same order, the values of `Cc1cc(C)n(Cc2ccc(C(=O)NCCC3=CCCCC3)o2)n1` are -19.5% (inactive), 3.56% and 3.39%.
In the same order, the values of `Cc1onc(-c2ccccc2Cl)c1C(=O)N1CCN(c2nc3ccccc3s2)CC1` are 55.9% (inactive), 7.24% and 62.8%.
The corresponding values for `c1ccc(Cc2nn[nH]n2)cc1` are 14.9% (inactive), 4.71% and -16.9%.
Consider `O=C(NCCC1=CCCCC1)c1ccc(=O)oc1`, for which the growth inhibition was 45.9% (inactive) and the condensed nuclei was 21.8%. Also, the growth inhibition under setting [1] was determined as 19.6%.
In the same order, the values of `Cc1cc(=O)oc(C)c1C(=O)NCCNC(=O)c1c(C)cc(=O)oc1C` are 5.17% (inactive), 2.08% and -5.21%.
`C=CCc1cccc(/C=N/n2cnnc2)c1O`: the growth inhibition was 34.7% (inactive) and the condensed nuclei amounted to 13.3%. Besides, the growth inhibition under setting [1] came to 20.1%.
In the same order, the values of `COC(=O)C1=C(C)N=C2SC(C)C(=O)N2C1c1ccc(C(=O)OC)cc1` (centres undefined) are -44.2% (inactive), 6.05% and -32%.
In the case of `CCCCCOc1ccccc1C(=O)NCC(=O)O`, the growth inhibition is -69.1% (inactive) and the condensed nuclei was determined as 1.44%. Under setting [1], the growth inhibition turned out to be -28.9%.
In the same order, the values of `Cc1[nH]c2ccc(F)cc2c(=O)c1SC(F)(F)C(F)C(F)(F)F` (centres undefined) are -7.36% (inactive), 1.61% and -57.2%.
In the same order, the values of `c1ccc(CN2CCN(c3ncnc4c3[nH]c3ccccc34)CC2)cc1` are 93.4% (active), 27.8% and 88.4%.
In the case of `Cc1cccc(-n2ncc3c(NCc4ccco4)ncnc32)c1`, the growth inhibition was 88.8% (inactive) and the condensed nuclei was found to be 12.1%. Further, the growth inhibition under setting [1] came out at 83.6%.
The corresponding values for `CC(=O)c1cc(C#N)c(SCc2ccncc2)nc1C` are 26.3% (inactive), 4.17% and 11%.
In the same order, the values of `CCC(=O)O[C@@H]1CC(=O)O[C@H](C)CC=CC=C[C@@H](O)[C@H](C)C[C@H](CC=O)[C@H](O[C@H]2O[C@H](C)[C@@H](O[C@H]3C[C@@](C)(O)[C@@H](OC(=O)CC)[C@H](C)O3)[C@H](N(C)C)[C@H]2O)[C@H]1OC` are -45.9% (inactive), 2.22% and -13.7%.
`CCOc1cccc(-c2nn3c(-c4ccco4)nnc3s2)c1`: the growth inhibition was 19.2% (inactive) and the condensed nuclei worked out at 6.05%. In addition, the growth inhibition under setting [1] is -9.06%.
As for `COc1cc2nc(N3CCN(C(=O)c4ccco4)CC3)nc(N)c2cc1OC`, the growth inhibition was 94.7% (active) and the condensed nuclei came to 30.2%. For the same compound, under setting [1], the growth inhibition amounted to 67.4%.
Turning to `CC1(C)Cc2c(sc3nc(SCC#N)n(C4CCCCC4)c(=O)c23)CO1`, the growth inhibition was 25.6% (inactive) and the condensed nuclei turned out to be 3.8%. Further, the growth inhibition under setting [1] was 23.5%.
Regarding `CC[N+](C)(CC)CCOC(=O)C(O)(c1ccccc1)C1CCCCC1` (centres undefined), the growth inhibition was -74.7% (inactive) and the condensed nuclei came to 4.12%. Under setting [1], the growth inhibition stood at -22.9%.
The corresponding values for `CC(NC(=O)NCc1cccnc1)(C(F)(F)F)C(F)(F)F` are -58% (inactive), 7.24% and -34.9%.
In the same order, the values of `COC(=O)c1[nH]c(C)c(/C(O)=C2\C(=O)C(=O)N(CCN3CCOCC3)C2c2cccnc2)c1C` (centres undefined) are -38.7% (inactive), 3.67% and -21.1%.
As to `COCCCn1c2nc3ccccc3nc2c2c(=O)n(-c3ccccc3OC)c(C)nc21`, the growth inhibition is -36.8% (inactive) and the condensed nuclei was found to be 1.23%. Also, the growth inhibition under setting [1] was -45.7%.
Consider `CCCCCNC(=O)C(C#N)c1nc2ccccc2nc1N1CC(C)OC(C)C1` (centres undefined), for which the growth inhibition was 31% (inactive) and the condensed nuclei was 8.13%. Also, the growth inhibition under setting [1] is -14.9%.
For `Cc1cc(C(=O)O)c(CSc2ncn[nH]2)o1`, the growth inhibition was -5.63% (inactive) and the condensed nuclei was found to be 6.05%. Also, the growth inhibition under setting [1] amounted to -62.3%.
The corresponding values for `Cc1nn(C)cc1C1C2=C(CC(C)(C)CC2=O)OC2=C1C(=O)CC(C)(C)C2` are -19.8% (inactive), 2.88% and -38.9%.
For `CCCOc1ccc(Cl)cc1CN1CCOCC1`, the growth inhibition is -59.3% (inactive) and the condensed nuclei stood at 3.51%. For the same compound, under setting [1], the growth inhibition is -68.7%.
For `CCOc1ccc(C2C(C(=O)c3ccc(C)o3)=C(O)C(=O)N2CCN2CCOCC2)cc1OC` (centres undefined), the growth inhibition was -37.5% (inactive) and the condensed nuclei is 4.84%. Besides, the growth inhibition under setting [1] was found to be -33.6%.
In the same order, the values of `CC12CCC(C(=O)NCCCN3CCOCC3)(OC1=O)C2(C)C` (centres undefined) are -26.1% (inactive), 1.65% and -11.1%.
The corresponding values for `Clc1ccc2[nH]c3c(NCCCN4CCOCC4)ncnc3c2c1` are 88.5% (inactive), 45.3% and 96.8%.
In the same order, the values of `Cc1ccc2[nH]c3c(N4CCN(Cc5ccc6c(c5)OCO6)CC4)ncnc3c2c1` are 73.7% (inactive), 29.9% and 96.6%.
`Cc1ccc(-n2c(=O)c3c4c(sc3n3c(C)nnc23)COC(C(C)C)C4)cc1` (centres undefined): the growth inhibition is -38% (inactive) and the condensed nuclei was determined as 4.02%. For the same compound, under setting [1], the growth inhibition was -56.1%.
The corresponding values for `O=C(O)C(Cc1c[nH]c2ccccc12)NS(=O)(=O)c1cccc2nsnc12` (centres undefined) are 9.77% (inactive), 1.59% and 1.74%.
In the case of `Cn1c(Cl)nc2c1c(=O)n(Cc1cccc(Br)c1)c(=O)n2C`, the growth inhibition is 58.3% (inactive) and the condensed nuclei is 20.4%. Moreover, the growth inhibition under setting [1] was 38%.
With `CC(C)CC(NC(=O)OC(C)(C)C)C(=O)NCc1ccccc1` (centres undefined), the growth inhibition was 9.38% (inactive) and the condensed nuclei was determined as 1.7%. Further, the growth inhibition under setting [1] is -13%.
Consider `CN1CCc2nc(SCC(=O)Nc3ccc(Cl)cc3)c(C#N)cc2C1`, for which the growth inhibition was 54.4% (inactive) and the condensed nuclei was found to be 17.3%. Moreover, the growth inhibition under setting [1] was 55.6%.
In the case of `Cc1cc2c(c(=O)n1CC1CCCO1)C(c1ccc3c(c1)OCO3)C(C#N)=C(N)O2` (centres undefined), the growth inhibition is -29.9% (inactive) and the condensed nuclei worked out at 2.84%. Under setting [1], the growth inhibition is -39%.
In the same order, the values of `N#Cc1c(N)nc(SCC(=O)NCCc2ccccc2)c(C#N)c1-c1cccs1` are 31.9% (inactive), 7.98% and 4.22%.
The corresponding values for `O=C(CN1C(=O)c2ccccc2S1(=O)=O)NCCSCc1ccco1` are 36.4% (inactive), 3.38% and 6.94%.
The corresponding values for `Cc1ccc(OCc2nnc(NC(=O)c3ccco3)s2)c(C)c1` are -8.86% (inactive), 11.2% and -6.84%.
`CCOC(=O)CNS(=O)(=O)c1cc(-c2n[nH]c(=O)c3ccccc23)ccc1C`: the growth inhibition was -38.6% (inactive) and the condensed nuclei was 6.33%. Moreover, the growth inhibition under setting [1] is -21.1%.
With `CCN(CC)CC#CCOC(=O)C(O)(c1ccccc1)C1CCCCC1` (centres undefined), the growth inhibition is 93.1% (active) and the condensed nuclei was 18.4%. Under setting [1], the growth inhibition stood at 92.7%.
